Screening results as filed in PubChem BioAssay.
TSHR antagonist – blocks TSH signaling through the human TSH receptor; TSHR-expressing cells, TSH-stimulated cAMP HTRF, 2 h; stronger effect = lower value; activity change, negative = inhibition, % at 11.5 µM; hit rate 0.2% among 330,000; AID 504810;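 active = activity change below a set negative limit, meaning inhibition stronger than a set level, cut at about -70% in these data; inconclusive = activity change between two set negative limits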
Target sequence (P16473 whole entry, looked up): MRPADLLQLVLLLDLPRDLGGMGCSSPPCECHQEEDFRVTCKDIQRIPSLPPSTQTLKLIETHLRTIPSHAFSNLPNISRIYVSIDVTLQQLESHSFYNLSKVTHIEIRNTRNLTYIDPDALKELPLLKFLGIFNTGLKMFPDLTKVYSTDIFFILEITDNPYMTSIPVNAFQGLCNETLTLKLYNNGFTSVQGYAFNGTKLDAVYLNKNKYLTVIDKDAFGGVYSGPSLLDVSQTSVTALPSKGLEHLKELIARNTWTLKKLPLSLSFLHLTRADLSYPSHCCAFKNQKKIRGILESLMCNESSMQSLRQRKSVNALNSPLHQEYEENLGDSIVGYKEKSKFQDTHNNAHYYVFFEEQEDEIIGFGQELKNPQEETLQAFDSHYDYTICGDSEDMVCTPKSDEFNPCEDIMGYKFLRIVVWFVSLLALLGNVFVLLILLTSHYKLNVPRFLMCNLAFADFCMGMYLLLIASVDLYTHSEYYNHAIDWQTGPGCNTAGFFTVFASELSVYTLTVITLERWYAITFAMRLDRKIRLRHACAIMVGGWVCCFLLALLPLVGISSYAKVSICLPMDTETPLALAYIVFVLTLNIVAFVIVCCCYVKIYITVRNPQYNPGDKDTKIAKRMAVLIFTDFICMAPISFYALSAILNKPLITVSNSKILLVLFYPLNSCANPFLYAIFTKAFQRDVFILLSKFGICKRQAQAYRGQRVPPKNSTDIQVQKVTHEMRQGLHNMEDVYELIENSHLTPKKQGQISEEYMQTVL
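Inhibition of cAMP made by TSHR-expressing cells under TSH stimulation (4nM final, EC80; 2 h, 37 deg C) is quantified with a one-step lysis HTRF kit, anti-cAMP cryptate versus cAMP-d2.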
gsp agonist – activates gsp, the McCune-Albright syndrome mutation; Potency, µM (doses to about 76.9 µM), usual class: activators; gsp mutant cells, cAMP HTRF, 30 min; hit rate 0.13% among 340,000; AID 624287; active = well fitted activation curve with a large enough effect; inconclusive = small, poorly fitted or top-dose-only effect, or another doubt; inactive = no such curve, though single readings can be large or run the other way; cell line not stated here;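 note: phosphodiesterase inhibitor Ro 20-1724 added with compounds to block cAMP breakdown; nearly all actives have a fitted effect of over 60% in size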
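Cells stably selected in G418 were plated at 2000/well, grown 16-24 hr, then given compounds in DMSO with the PDE inhibitor […] (300 uM solution added) for 30 min at 37C; cAMP was read by HTRF.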
uPA generation – blocks generation of uPA at the cell surface; hit rate 0.31% among 330,000; cell surface uPA generation assay, qHTS; AID 540303; Potency, µM (doses to about 38.3 µM), most hits filed as inhibitors; active = well fitted inhibition curve with a large enough effect; inconclusive = small, poorly fitted or top-dose-only effect; inactive = no such curve, though single readings can be large or run the other way; tested in mouse RAW 264.7 cells; note: nearly all actives have a fitted effect of over 55% in size
gsp antag – antagonizes gsp, the McCune-Albright syndrome mutation | gsp-mutant cells, cAMP HTRF, 30 min | Potency, µM (highest dose often 76.9 µM), hits mostly inhibitors | hit rate 0.4% among 340,000 | AID 624288; calls by dose curve; cell line not stated here;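 note: intracellular cAMP measured with PDE inhibitor Ro 20-1724 present during compound exposure; nearly all actives have a fitted effect of over 65% in size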
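Cells, 2000/well, grown 16–24 h in DMEM 10% FBS with 0.5 mg/ml G418, then compounds plus […] (300 uM addition stock), 30 min at 37C. cAMP read by HTRF (cAMP-d2 and anti-cAMP antibody-K in lysis buffer) after 30 min RT.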
CCT modulator – changes cytosolic chaperonin activity; purified chaperonin ATPase assay, HTRF ADP detection, 30 min; activity change, % (no concentration beside the values), hits read low; hit rate 0.3% among 360,000; AID 651819; in the data active = activity change below about -30%
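TRiC (40 or 20 nM final, by batch activity) in 30 mM Tris pH 7.4, 100 mM KCl, 5 mM MgCl2, 1 mM DTT was treated with compound at 76 uM single dose, then 10 uM ATP, 30 min at 37 °C. ADP was read by HTRF Transcreener.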
Mm-Cpn inhibitor – blocks the Methanococcus maripaludis chaperonin Mm-Cpn | purified Mm-Cpn ATPase, ADP Transcreener TR-FRET | Potency, µM (series often up to 76.9 µM), actives largely listed as inhibitors | hit rate 0.031% among 330,000; active = well fitted inhibition curve with a large enough effect; inconclusive = small, poorly fitted or top-dose-only effect; note: nearly all actives have a fitted effect of over 80% in size
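ATPase turnover read by TR-FRET ADP competition (Eu cryptate antibody/ADP-d2, 665/590 nm): 10uM ATP final, 25nM Mm-CPN final, 30 min 37degC after 10-min compound preincubation, pH 7.4 Tris/KCl/MgCl2/DTT buffer.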
Each line names hits and unclear results; the compound was inactive in the other large screens. Shown are actives, neighbours in structure and some others; about 1.2% of the full set was active somewhere.

COC(=O)C1C(=O)c2c([nH]c(C(=O)OCC3CCCO3)c2C)CC1C (centres undefined)	uPA generation 13µM
CCCCNC(=O)c1cccc(S(=O)(=O)N2CC3(C)CC2CC(C)(C)C3)c1 (centres undefined)	uPA generation 2.24µM
COc1ccc(OC)c(-n2c(SCC(=O)Nc3cccc(S(N)(=O)=O)c3)nc3ccccc3c2=O)c1	CCT modulator -39.9
Cc1ccc(-n2nc3c(=O)n(CC(=O)NCCC4=CCCCC4)nc(C)c3c2C)cc1	CCT modulator -77.6
CS(=O)(=O)Nc1cccc(NC(=O)c2ccc(-n3ccnc3)c3ccoc23)c1	none (no result: TSHR antagonist, gsp agonist, uPA generation, gsp antag, Mm-Cpn inhibitor)
Cc1cc(NS(=O)(=O)c2ccc(NC(=S)NC(=O)/C=C/c3ccccc3)cc2)no1	gsp antag inconclusive
COc1ccc(/C=C2\SC(=O)N(CCNC(=O)C3=COCCO3)C2=O)cc1	uPA generation 7.08µM
C[C@H](CO)N1C[C@H](C)[C@H](CN(C)C(=O)Nc2ccc(-c3cccs3)cc2)OCc2cnnn2CCCC1=O	none (no result: TSHR antagonist, uPA generation, gsp antag, Mm-Cpn inhibitor)
Cc1ccc(S(=O)(=O)NC(CN2CCOCC2)=NCCNS(=O)(=O)c2ccccc2)cc1	none
O=C(O)C1CC(=O)N(Cc2ccc3c(c2)OCO3)C1 (centres undefined)	none
O=C(Nc1ccccc1C(=O)N1CCN(c2cccc(Cl)c2)CC1)C1=CSCCO1	TSHR antagonist -132.3
COc1ccc([C@H]2CC(=O)C=C(c3ccc(OC(F)(F)F)cc3)C2)cc1	none
COC(=O)C1=C(C)NC(=O)CC1c1cccc(Cl)c1Cl (centres undefined)	CCT modulator -30
C=CC(C)(C)c1c(O)c(CC=C(C)C)c(O)c2c(=O)c3ccc(O)c(O)c3oc12	uPA generation 11µM, gsp antag inconclusive (no result: TSHR antagonist, gsp agonist, Mm-Cpn inhibitor)
CC1CCN(CCNC(=O)C2CCN(S(=O)(=O)c3cccc4nsnc34)CC2)CC1	none
Cc1ccc(S(=O)(=O)C2(C(=O)Nc3nccs3)CC2)cc1	none
COc1cccc(Nc2nc3ccccc3nc2NS(=O)(=O)c2cccs2)c1	TSHR antagonist inconclusive, gsp antag 14.1µM
CC1(C)CC2CC(C)(CN2S(=O)(=O)c2cccc(C(N)=O)c2)C1 (centres undefined)	none
Cc1ccccc1N1C(=O)C(Cl)=C(N2CCN(c3ccccc3)CC2)C1=O	none
CSc1ccc2[nH]c(=O)cc(C)c2c1	none
Cc1cccc(OCc2nc(C#N)c(N3CCCC3)o2)c1	CCT modulator -30.2
N#CC(C#N)=c1ccc2c(c1)N1C3=C(CCCC3)CC3CCCCC31N=2 (centres undefined)	none
CC(NC(=O)c1ccco1)C(=O)N1CCN(c2cccc(Cl)c2)CC1 (centres undefined)	gsp agonist inconclusive
O=C(N=C1SC2CS(=O)(=O)CC2N1c1ccc(F)cc1)C1CC1 (centres undefined)	TSHR antagonist -109.2, gsp agonist inconclusive
COc1ccccc1-n1c(SCC(=O)NC2CCS(=O)(=O)C2)nc2ccccc2c1=O (centres undefined)	none
COc1ccc2[nH]cc(C(=O)N3CCCCC3)c(=O)c2c1	none
CC1=C(C(N)=O)C(c2ccc(C)o2)C(C(N)=O)=C(C)N1	none
Cc1nc2c(C(=O)NCCC3=CCCCC3)c[nH]n2c(=O)c1Cl	CCT modulator -38.8
O=[N+]([O-])c1c(Nc2ccccc2O)cc(Cl)c2nonc12	TSHR antagonist -77
O=[N+]([O-])c1ccc(Sc2cccc3cccnc23)c([N+](=O)[O-])c1	uPA generation 10µM
N=c1sccn1CC(=O)Nc1cccc2ccccc12	gsp agonist inconclusive, CCT modulator -122
C=CCn1cccc(C(=O)Nc2ccc(C)c(Cl)c2)c1=O	none
CC(C)(C)c1ccc(C(=O)Nc2cccc(S(=O)(=O)NC3=NCCC3)c2)cc1	uPA generation 4µM
COc1ccc(N2CCN(C(=O)[C@H](C)NC(=O)c3ccccc3Cl)CC2)cc1	TSHR antagonist -99
O=C(C1CCC(CNS(=O)(=O)c2cccs2)CC1)N1CCN(c2ccc(F)cc2)CC1 (centres undefined)	gsp antag 35µM
